Measurements: PubChem BioAssay AID1347418 (Sanford-Burnham Center for Chemical Genomics, 2020)
Among all 1,300 compounds or so, about 750 (58%) were called active. Some of the results follow. Values without a mark were called inactive.

Each molecule was assayed against Sulfhydryl oxidase 1 (Homo sapiens) (UniProt O00391) (assay: inhibition of human sulfhydryl oxidase QSOX1 – biochemical, ROS-Glo H2O2 luminescence, HTS, primary screen (AID 1347418)). Conditions: recombinant QSOX1, ROS-Glo H2O2 luminescence; at 12.5 µM; active compounds read high; active = any value above zero.
Chain of Sulfhydryl oxidase 1 (Homo sapiens) (O00391 whole entry, looked up): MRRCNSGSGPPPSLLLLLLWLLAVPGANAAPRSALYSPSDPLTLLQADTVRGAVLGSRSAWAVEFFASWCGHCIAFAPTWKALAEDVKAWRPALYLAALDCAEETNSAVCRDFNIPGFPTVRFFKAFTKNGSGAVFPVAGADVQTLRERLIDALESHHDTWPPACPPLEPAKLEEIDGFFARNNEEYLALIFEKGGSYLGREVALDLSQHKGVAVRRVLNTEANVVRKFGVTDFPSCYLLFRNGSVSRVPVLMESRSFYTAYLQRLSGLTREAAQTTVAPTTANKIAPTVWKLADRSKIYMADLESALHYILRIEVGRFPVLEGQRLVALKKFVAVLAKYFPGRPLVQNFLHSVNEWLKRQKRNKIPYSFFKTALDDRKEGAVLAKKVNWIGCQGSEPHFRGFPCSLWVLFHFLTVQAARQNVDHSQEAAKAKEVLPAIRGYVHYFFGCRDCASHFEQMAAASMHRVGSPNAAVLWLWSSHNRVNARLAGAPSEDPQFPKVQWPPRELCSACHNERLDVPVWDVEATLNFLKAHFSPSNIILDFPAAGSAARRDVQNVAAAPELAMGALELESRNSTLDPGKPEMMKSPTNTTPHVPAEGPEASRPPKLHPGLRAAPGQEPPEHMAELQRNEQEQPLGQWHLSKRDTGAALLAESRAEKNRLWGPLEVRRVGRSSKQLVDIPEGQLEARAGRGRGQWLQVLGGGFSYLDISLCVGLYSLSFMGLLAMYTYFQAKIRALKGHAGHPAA

SMILES	inhibition
Nc1ncnc2nc(-c3ccc(N4CCOCC4)nc3)cc(-c3cccc(Br)c3)c12	10% (active)
N[C@@H](Cn1ccc(=O)c(O)c1)C(=O)O	-3.8%
CC1(C)NC(=O)N(c2ccc([N+](=O)[O-])c(C(F)(F)F)c2)C1=O	-0.4%
Cn1c(=O)c2[nH]c(C3CCCC3)nc2n(C)c1=O	3.9% (active)
CN1C2CCC1CC(OC(=O)C(CO)c1ccccc1)C2 (centres undefined)	3% (active)
CN1CCN(c2nc3cc(C(F)(F)F)ccc3n3cccc23)CC1	6.5% (active)
Cc1cccc(C)c1NC(=O)C(C)N (centres undefined)	8% (active)
c1ccc(C(NCc2cccnc2)(c2ccccc2)c2ccccc2)cc1	-3.5%
NNCCc1ccccc1	-0.4%
O=C(O)c1cc(=O)c2c(Cl)cc(Cl)cc2[nH]1	-1%
COc1cc(CNC(=O)CCCCCCC(C)C)ccc1O	7.6% (active)
COc1cc(C(O)CO)ccc1O (centres undefined)	4.8% (active)
O=C(NCCN1CCOCC1)c1ccc(Cl)cc1	-3.4%
C#CCN(C)Cc1ccccc1	-0.7%
C=CC(N)CCC(=O)O (centres undefined)	0.6% (active)
CCC1(O)CC2CN(CCc3c([nH]c4ccccc34)[C@@](C(=O)OC)(c3cc4c(cc3OC)N(C)C3[C@]45CCN4CC=C[C@@](CC)([C@@H](OC(C)=O)[C@]3(O)C(=O)OC)[C@H]45)C2)C1 (some centres undefined)	6.7% (active)
Oc1ccc(/C=C/c2ccc(/C=C/c3ccc(O)cc3)c(Br)c2)cc1	1% (active)
CC(C)C(=O)Nc1ccc([N+](=O)[O-])c(C(F)(F)F)c1	6.8% (active)
NC(=O)C1=C[N+](=C2OC(COP(=O)(O)OP(=O)([O-])OC[C@H]3O[C@@H](n4cnc5c(N)ncnc54)C(OP(=O)(O)O)[C@H]3O)C(O)C2O)C=CC1 (some centres undefined)	-0.9%
O=C(O)CCc1nc(-c2ccccc2)c(-c2ccccc2)o1	3.2% (active)
CC(C)Cc1ccc([C@H](C)C(=O)O)cc1	-0.6%
O=c1oc(Cl)c(Cl)c2ccccc12	-1.8%

SMILES	inhibition
CN1CCN(C2=Nc3ccccc3Oc3ccc(Cl)cc32)CC1	1.9% (active)
C[C@]12C=CC(=O)C=C1CC[C@H]1[C@@H]3C[C@@H](O)[C@](O)(C(=O)CO)[C@@]3(C)C[C@H](O)[C@@]12F	-107%
O=C1/C(=C/c2ccsc2)CC/C1=C\c1cccs1	3.3% (active)
NC(N)=NC(=O)c1nc(Cl)c(N)nc1N	-2.5%
O=C(O)CCCCCCCC(=O)O	-1.7%
CN(C)CCC(c1ccccc1)c1ccccn1 (centres undefined)	1.1% (active)
CC(C)NCC(O)COc1ccc(CC(N)=O)cc1 (centres undefined)	-2%
O=C(O)C1=CCCNC1	-2.5%
O=C1CCC(N2C(=O)c3ccccc3C2=O)C(=O)N1 (centres undefined)	-1.8%
Clc1ccc(Cn2c(CN3CCCC3)nc3ccccc32)cc1	-0.7%
CN(C)CCC(c1ccc(Br)cc1)c1ccccn1 (centres undefined)	0.5% (active)
O=c1[nH]c2cc(C(F)(F)F)ccc2n1-c1cc(C(F)(F)F)ccc1O	1.4% (active)
Nc1nc(N)c(N=O)c(OCC2CCCCC2)n1	20.8% (active)
CCC(C)N(C)C(=O)c1cc2ccccc2c(-c2ccccc2Cl)n1 (centres undefined)	-1.2%
O=C(O)C1CN(CCCP(=O)(O)O)CCN1 (centres undefined)	2.1% (active)
CN=c1nc(-c2ccccc2)n(-c2ccccc2)s1	-4.5%
OCCN1CCN(CCCN2c3ccccc3Sc3ccc(Cl)cc32)CC1	45.4% (active)
Clc1ccc2c(c1)N=C(N1CCNCC1)c1ccccc1N2	23.2% (active)
N[C@@H]1CONC1=O	-12.8%
Brc1c(Br)c(Br)c2n[nH]nc2c1Br	1% (active)
CC(C)[C@@H]1CC[C@@H](C)C[C@@H]1P(=O)(c1ccccc1)c1ccccc1	2.9% (active)
c1ccc2nc(C3=NCCN3)ccc2c1	0.1% (active)

SMILES	inhibition
CCn1cc(C(=O)O)c(=O)c2ccc(C)nc21	-5.8%
O=C1NC(=O)/C(=C/c2ccc(-c3ccc(F)cc3O)o2)S1	27.2% (active)
CN1CCC2(CCN3CCc4c(oc5ccccc45)C3C2)N(C)C1=O (centres undefined)	-6.5%
CN1C2CC(OC(=O)[C@H](CO)c3ccccc3)CC1C1OC12 (some centres undefined)	-3.1%
CN1CCN(CC(=O)N2c3ccccc3C(=O)Nc3cccnc32)CC1	-2.7%
COc1cc2nc(N3CCCN(C)CC3)nc(NC3CCN(Cc4ccccc4)CC3)c2cc1OC	1.5% (active)
NC(N)=NC(N)=Nc1cccc(Cl)c1	9.6% (active)
CC(C)NC[C@H](O)COc1cccc2ccccc12	-2.1%
O=c1cc(-c2ccccc2F)[nH]c2cc3c(cc12)OCO3	4.4% (active)
CN1CCN(C2=Nc3cc(Cl)ccc3Nc3ccccc32)CC1	22.2% (active)
NC(N)=NC(=O)Cc1c(Cl)cccc1Cl	-6.8%
N[C@@H](CC(=O)O)C(=O)O	4.2% (active)
COc1ccccc1OCCNCC(O)COc1cccc2[nH]c3ccccc3c12 (centres undefined)	1.9% (active)
Oc1ccc(C2CNCCc3c2cc(O)c(O)c3Cl)cc1 (centres undefined)	30% (active)
OC[C@H]1NC[C@@H](O)[C@@H]1O	3.1% (active)
CCn1c(=O)[nH]c2cc(Cl)c(Cl)cc21	-5.4%
COc1cc2c(cc1OC)C1CC(=O)C(CC(C)C)CN1CC2 (centres undefined)	2.6% (active)
CC(=O)NNC(=O)N1Cc2ccccc2Oc2ccc(Cl)cc21	2.6% (active)
CC(=O)O[C@]1(C(C)=O)CC[C@H]2[C@@H]3C=C(Cl)C4=CC(=O)[C@@H]5C[C@@H]5[C@]4(C)[C@H]3CC[C@@]21C	6.1% (active)
CCCNC(C)C(=O)Nc1ccccc1C (centres undefined)	-4.7%
NNc1nncc2ccccc12	26.1% (active)
CSc1ccccc1N1CCN(CCCCCC(=O)NC2CCCc3ccccc32)CC1 (centres undefined)	-1.2%

SMILES	inhibition
CC(=O)N[C@@H](Cc1c[nH]c2ccccc12)C(=O)OCc1cc(C(F)(F)F)cc(C(F)(F)F)c1	2% (active)
CCCN(CCc1ccccc1)C1CCc2c(O)cccc2C1 (centres undefined)	-0.3%
c1ccc(C2CN3CCSC3=N2)cc1 (centres undefined)	0.3% (active)
CC#C[C@]1(O)CC[C@H]2[C@@H]3CCC4=CC(=O)CCC4=C3[C@@H](c3ccc(N(C)C)cc3)C[C@@]21C	29.9% (active)
COC(=O)c1c(C)[nH]c(C)c1C(=O)c1ccccc1Cc1ccccc1	1.9% (active)
CCCCc1oc2ccccc2c1C(=O)c1cc(I)c(OCCN(CC)CC)c(I)c1	-1%
COc1ccccc1N1CCN(CCCCN2C(=O)c3ccccc3C2=O)CC1	3.6% (active)
CCCN1C[C@H](CSC)C[C@@H]2c3cccc4[nH]cc(c34)C[C@H]21	7.8% (active)
O=c1n(CCCN2CCN(c3cccc(Cl)c3)CC2)nc2ccccn12	8.6% (active)
O=C(O)Cc1ccc(O)c(O)c1	5.6% (active)
CC(C)NCC(O)c1ccc(NS(C)(=O)=O)cc1 (centres undefined)	-5.9%
COc1ccccc1N1CCN(CCN2C(=O)CC3(CCCC3)CC2=O)CC1	17.2% (active)
CCOC(=O)C1=C(C)NC(C)=C(C(=O)OC)C1c1cccc(Cl)c1Cl (centres undefined)	3% (active)
S=C(Nc1ccccc1)Nc1nccs1	-0.6%
COc1ccc([C@@H]2Sc3ccccc3N(CCN(C)C)C(=O)[C@@H]2OC(C)=O)cc1	-0.6%
C(=C\c1ccccc1)/CN1CCN(C(c2ccccc2)c2ccccc2)CC1	4.9% (active)
CNCCC=C1c2ccccc2CCc2ccccc21	2.3% (active)
CCN(CC)CCNC(=O)c1cc(S(C)(=O)=O)ccc1OC	-3.2%
COc1ccc(CN(CCN(C)C)c2ccccn2)cc1	1.5% (active)
COC(=O)C(N)Cc1ccc(Cl)cc1 (centres undefined)	9.7% (active)
C[C@]12C=CC(=O)C=C1CC[C@@H]1C2=CC[C@]2(C)[C@@H](C(=O)CN3CCN(c4cc(N5CCCC5)nc(N5CCCC5)n4)CC3)CC[C@@H]12	-5.3%
CC(O)C(O)[C@H]1CNc2nc(N)[nH]c(=O)c2N1 (some centres undefined)	1.5% (active)

SMILES	inhibition
Cn1c(=O)c2c(ncn2C)n(C)c1=O	-0.6%
O=C1N(c2ccccc2)c2ccccc2C1(Cc1ccncc1)Cc1ccncc1	-3.5%
COC(=O)C1=C(C)NC(C)=C(C(=O)OC(C)(C)CN(C)CCC(c2ccccc2)c2ccccc2)C1c1cccc([N+](=O)[O-])c1 (centres undefined)	-1.4%
C1CCc2nnnn2CC1	-0.2%
COc1cc2nc(N3CCN(C(=O)OCc4ccccc4)C(C(=O)NC(C)(C)C)C3)nc(N)c2cc1OC (centres undefined)	4.3% (active)
CN1CCN(CCCN2c3ccccc3Sc3ccc(C(F)(F)F)cc32)CC1	27.4% (active)
Nc1ncnc2c1ncn2[C@@H]1O[C@H](COP(=O)(O)OP(=O)(O)OP(=O)(O)OP(=O)(O)OC[C@@H]2O[C@H](n3cnc4c(N)ncnc43)C(O)[C@@H]2O)[C@H](O)C1O (some centres undefined)	3.7% (active)
CCN(CC)C(C)CN1c2ccccc2Sc2ccccc21 (centres undefined)	50.6% (active)
O=C(O)c1cc(=O)c2ccccc2[nH]1	5.6% (active)
c1cnc(N2CCN(Cc3ccc4c(c3)OCO4)CC2)nc1	-0.2%
CN1C2CCC1CC(OC(c1ccccc1)c1ccccc1)C2 (centres undefined)	-10.1%
C=CCNc1ncnc2ccc(Br)cc12	-1.1%
Cc1ccc(Cl)c(Nc2ccccc2C(=O)O)c1Cl	6.2% (active)
O=C1Cc2c([nH]c3ccc(Br)cc23)-c2ccccc2N1	-0.3%
CN(Cc1cnc2nc(N)nc(N)c2n1)c1ccc(C(=O)N[C@@H](CCC(=O)O)C(=O)O)cc1	-2.2%
O=c1ccc2c(OCCCCc3ccccc3)c3ccoc3cc2o1	2.3% (active)
O=c1[nH]c(=O)n([C@H]2C[C@H](O)[C@@H](CO)O2)cc1Br	2.6% (active)
Cn1cnc2c1c(=O)[nH]c(=O)n2C	3.2% (active)
OCC1O[C@H]([S-])[C@@H](O)C(O)[C@@H]1O.[Au+] (some centres undefined)	2.4% (active)
CN[C@H](CC(C)C)C(=O)N[C@H]1C(=O)N[C@@H](CC(N)=O)C(=O)N[C@H]2C(=O)N[C@H]3C(=O)N[C@H](C(=O)N[C@H](C(=O)O)c4cc(O)cc(O)c4-c4cc3ccc4O)[C@H](O)c3ccc(c(Cl)c3)Oc3cc2cc(c3O[C@@H]2O[C@H](CO)[C@@H](O)[C@H](O)[C@H]2O[C@H]2C[C@](C)(N)[C@H](O)[C@H](C)O2)Oc2ccc(cc2Cl)[C@H]1O	3.1% (active)
Nc1ncnc2c1ncn2C1CCCC1	-9.6%
